# Measured values taken from PubChem BioAssay AID652233 (Johns Hopkins Ion Channel Center, 2013).
# In all, about 2,300 compounds went through this assay and fewer than 10 were called active. The list is a sample of the results. Values without a mark were called inactive.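 The calls were made as follows: active = yellow fluorescent protein signal ratio exceeding the buffer control mean by over 5 SD of those controls; inactive = the rest.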
# Assay: iodide YFP quench changes in parental YFP-HEK293, counter-screen for TMEM16A inhibitor project, cell-based (AID 652233);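 also: ratio is mean of duplicate wells from kinetic YFP trace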
# Details: ionomycin, at 10 µM
row,SMILES,YFP ratio F(max-min)/F0
1,O=C(Nc1ccccc1)c1ccccc1NC(=O)C(F)(F)F,-0.833
2,Cn1c(CN2CCOCC2)nc2cc(NC(=O)c3ccc(Cl)cc3)ccc21,-0.87
3,Cc1ccc(C(=O)O)cc1-c1ccc(/C=C2\SC(=O)N(CC(=O)Nc3ccc4c(c3)OCO4)C2=O)o1,-1.05
4,CCc1cc2c(N3CCN(c4nnc(CC)s4)CC3)ncnc2s1,-1.01
5,Cc1ccc(-c2csc(-c3c[nH]c4ccccc34)n2)cc1,-0.919
6,CN(Cc1cccnc1)C(=O)c1cc(COc2ccc3ncccc3c2)on1,-0.909
7,CCOC(=O)C1CCN(c2ncnc3c2oc2ccc(Br)cc23)CC1,-1.19
8,O=C1NC(=O)C2C1C(c1ccc([N+](=O)[O-])cc1)=NN2Cc1ccccc1 (stereo not drawn),-1.22
9,Cc1ccc2c(c1)N(CC(=O)N1CCCc3ccccc31)C(=O)C(C)O2 (stereo not drawn),-1.08
10,O=S1(=O)CCN(Cc2ccccc2Cl)CC1,-0.979
11,N#Cc1nc(N)nc(N(c2ccccc2)c2ccccc2)n1,-1.24
12,CCCOc1ccc(Cc2c(Cl)nc(SC)nc2NC)cc1,-1.09
13,Cc1ccc(NC(=O)CN(C)CC(=O)Nc2cccc(F)c2)cc1[N+](=O)[O-],-0.913
14,CCN(CC)S(=O)(=O)c1ccc(N(C)Cc2ccc(C(F)(F)F)cc2)nc1,-1.04
15,CC1CCN(C(=O)c2ccc(CSc3ccc(Cl)cc3)cc2)CC1,-0.991
16,COc1ccc(-n2c(C)cc(C(=O)CSc3nnc(-c4cccs4)o3)c2C)cc1,-1.16
17,CCn1nccc1C(=O)Nc1ccc(S(=O)(=O)NC23CC4CC(CC(C4)C2)C3)cc1,-1.03
18,O=C(CN1CCN(C(=S)NC2CCCC2)CC1)Nc1ccc(Oc2ccccc2)cc1,-1.09
19,Cc1ccc(N)cc1-n1c(C)ccc1C,-1.02
20,CN(C)c1cc[n+](Cc2ccccc2)cc1,-1.12
21,Cn1c(CCN2CCCCCC2)nc2cc(NC(=O)Nc3ccccc3)ccc21,-1.1
22,COc1cc(CC(=O)Nc2nc(-c3ccc(F)c(F)c3)cs2)cc(OC)c1OC,-1.01

row,SMILES,YFP ratio F(max-min)/F0
1,S=C(NCC1CCCO1)N1CCN(c2ccc(Cl)c(Cl)c2)CC1 (stereo not drawn),-0.789
2,O=c1cc(C(F)(F)F)[nH]c(=O)n1C1CCCCC1,-1.23
3,CCCc1cc(=S)n2c([nH]c3ccccc32)c1C#N,-0.888
4,Cc1ccc(NC(=O)C(C)c2cccc(C(=O)c3ccccc3)c2)cc1 (stereo not drawn),-1.26
5,Cc1nc(CNS(=O)(=O)c2ccc(Oc3ccccc3)cc2)cs1,-1.1
6,C=CCSc1nsc(NC(=O)Nc2cccc(C(C)=O)c2)n1,-1.12
7,O=C(O)c1ccc(NC(=O)C2CCCCC2)cc1,-1.22
8,Fc1ccc2[nH]c3c(N4CCSCC4)ncnc3c2c1,-1.05
9,CCCC(=O)Nc1ccccc1N1CCN(C(=O)c2ccccc2)CC1,-1.02
10,COc1ccc(-c2nc(CCNC(=O)c3ccc(Br)o3)cs2)cc1,-1.06
11,COc1ccc(NC(=O)C2=CC(c3ccc(OC)c(OC)c3)=NS(=O)(=O)N2C)cc1,-1.13
12,Cc1[nH]n(-c2cccc(Cl)c2)c(=O)c1-c1ccc(Cl)cc1,-0.864
13,CCOC(=O)C1=C(CN2CCc3ccccc32)NC(=O)NC1c1cccc([N+](=O)[O-])c1 (stereo not drawn),-1.14
14,Cc1ccc(C)c(N2CCN(C(=O)CCCCn3c(=O)[nH]c4ccccc4c3=O)CC2)c1,-1
15,CSc1nnc2c(n1)OC(c1ccsc1)N(C(C)=O)c1ccccc1-2 (stereo not drawn),-1.24
16,CC(=O)c1cc(CN2CCC(C(=O)Nc3cccc(-c4cscn4)c3)CC2)cs1,-0.907
17,Cc1cccc(-n2c(SCC(N)=O)nc3c(c2=O)C2(CCCCC2)Cc2ccccc2-3)c1,-0.969
18,COc1ccc(C(=O)NC2CCCc3c2cnn3-c2cccc(C)c2C)c(OC)n1 (stereo not drawn),-0.94
19,CCOC(=O)C(Sc1ncc(C#N)c(N)n1)C(C)C (stereo not drawn),-1.02
20,O=C(NCCc1ccc2c(c1)OCCO2)c1cc2ccccc2o1,-0.931
21,COc1ccc(Cl)cc1NC(=O)CCS(=O)(=O)c1cc2c(cc1C)NC(=O)CO2,-0.855
